JMJD2E inh: blocks human JMJD2E demethylase activity | JMJD2E catalytic domain, FDH-coupled NADH fluorescence (FDH is formaldehyde dehydrogenase) | Potency, µM (titrated, usually from 57.1 µM), most hits filed as inhibitors | B2RXH2 | 230,000 tested, 1.6% active; active means well fitted inhibition curve with a large enough effect, not every such curve was filed as active; inconclusive means small, poorly fitted or top-dose-only effect, or another doubt; inactive means no such curve, though single readings can be large or run the other way; further: nearly all actives have a fitted effect of over 50% in size
Epigenetic reg: regulators of epigenetic silencing causing reporter derepression in mouse cells; 280,000 tested, 0.2% active; AID 1865; Potency, µM (highest dose often 53.9 µM), usual class: activators; murine LDR cells, GFP reporter derepression, 30 h; further: nearly all actives have a fitted effect of over 60% in size
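Derepression of a silenced CMV-GFP reporter in murine LDR cells is scored by enumerating GFP-positive cells with a laser-scanning microplate cytometer after 30 hours of treatment at 37 C.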
IMPase Li cell: cell-permeable IMPase inhibitors with lithium potentiation; CHO-M1 cells, IP1 TR-FRET (IP-One), carbachol + lithium; Potency, µM (highest dose often 59.4 µM), actives largely listed as inhibitors; 210,000 tested, 0.35% active; AID 1457;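 further: IP1 builds up when IMPase is blocked and the TR-FRET signal falls; nearly all actives have a fitted effect of over 50% in size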
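CHO-M1, 2000 cells/well, 16–30 h culture; cpd + low Li+, 30 min 37C; lysis with d2-IP1/Eu-anti-IP1 Ab, 10 min RT; TR-FRET 665/620 ratio and 620 channel; AC50 via Hill.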
NPSR antagonist: blocks cAMP signaling of the human neuropeptide S receptor; 220,000 tested, 1% active; CHO-NPSR cells, cAMP TR-FRET, antagonist mode; Potency, µM (doses to about 38.3 µM), usual class: inhibitors; AID 1461; further: nearly all actives have a fitted effect of over 50% in size
Target sequence (Q6W5P4 whole entry, looked up): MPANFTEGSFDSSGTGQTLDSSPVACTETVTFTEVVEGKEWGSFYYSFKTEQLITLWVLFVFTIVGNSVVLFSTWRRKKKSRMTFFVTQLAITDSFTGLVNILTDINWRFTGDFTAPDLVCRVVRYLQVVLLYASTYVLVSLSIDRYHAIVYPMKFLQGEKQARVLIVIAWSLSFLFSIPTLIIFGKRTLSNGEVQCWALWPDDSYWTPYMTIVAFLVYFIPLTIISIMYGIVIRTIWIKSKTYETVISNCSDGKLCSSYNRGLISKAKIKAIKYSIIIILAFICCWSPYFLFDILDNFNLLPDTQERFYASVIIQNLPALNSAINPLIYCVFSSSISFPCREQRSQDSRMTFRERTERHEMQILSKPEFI
Sfp PPTase inh: blocks B. subtilis Sfp PPTase activity; Q9F4F7; Biochemical Sfp PPTase activity, qHTS; Potency, µM, usual class: inhibitors; 310,000 tested, 3.5% active;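 further: the enzyme is Sfp with the accession as filed and its product quenches rhodamine fluorescence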
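Compounds were incubated with enzyme (final 15 nM) for 15 min at room temperature before substrate addition started the reaction. Fluorescence at 525 nm excitation, 598 nm emission was recorded immediately and after 30 minutes.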
GCN5L2 inh: inhibitors of human GCN5L2 histone acetyltransferase; Q92830; GCN5L2 HAT assay, ThioGlo1 CoA-SH fluorescence; Potency, µM (highest dose often 58.9 µM), usual class: inhibitors; 390,000 tested, 0.21% active
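Compounds, pin-transferred from DMSO stocks, meet 20nM GCN5L2 for 15 min before the reaction begins with H3(1-25) peptide (75uM) and acetyl-CoA (70uM). Thiol-reactive ThioGlo1 reports CoA release over 20 min at room temperature.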
Numbers stand for hits; - = inactive; ? = inconclusive; . = no result given; ! = not confirmed by another sample; [ ] = dose if it differs, or a comment. Shown are actives, neighbours in structure and some others; about 3.6% of the full set was active somewhere. Unless noted, the call rests on the fitted dose curve; in most records, active means well fitted curve in the direction sought with a large enough effect; inconclusive means small, poorly fitted or top-dose-only effect, or another doubt; inactive means no such curve, though single readings can be large; an effect the other way counts as inactive or inconclusive.

SMILES	JMJD2E inh	Epigenetic reg	IMPase Li cell	NPSR antagonist	Sfp PPTase inh	GCN5L2 inh
O=c1c2c(-c3ccc(Cl)cc3)ccnc2[nH]n1-c1ccccc1	.	-	.	.	.	-
O=C(O)CCN1C(=O)C2CCCCC2C1=O (stereo unspecified)	-	-	-	-	-	?
O=C(NCCCCN1CCOCC1)c1cc2ccccc2o1	.	.	.	.	-	-
COc1ccc(N(CC(C)C)S(=O)(=O)c2nnc(NC(=O)c3ccco3)s2)cc1	.	-	.	.	-	1µM!
Cn1ccnc1C(=O)c1cc(SCC(=O)NCc2ccccc2)nc2ccccc12	-	-	-	-	40µM	-
CC1=NN(c2ccc(F)cc2)C(=O)C1C(c1cccc(O)c1)c1c(C)[nH]n(-c2ccc(F)cc2)c1=O (stereo unspecified)	-	-	-	-	-	-
CC(=O)c1sc(NC(=O)COc2ccc(Cl)cc2Cl)nc1C	-	-	10µM	?	-	-
CCOC(=O)c1ccc(-c2ccc(/C=C(\C#N)c3nc4ccc(C)cc4[nH]3)o2)cc1	.	1.6µM	.	.	.	-
COc1ccc(CNC(=O)Cn2c(=O)nc(-c3ccccc3)c3cc(Cl)ccc32)cc1OC	.	-	.	.	.	-
Cc1ccc2cccc(OCC(=O)c3cc(C)n(Cc4ccco4)c3C)c2n1	-	-	-	-	56µM	-
O=c1cc[nH]c(=O)[nH]1	.	.	.	.	-	-
COC(=O)CSc1ccnc2cc(Cl)ccc12	-	-	.	-	-	-
COc1ccc2c(n1)Sc1nc3ccccc3nc1N2	-	6.3µM	.	-	-	-
CCOC(=O)c1c(-c2ccc(C)o2)csc1NC(=O)CN1CCOCC1	-	-	-	-	44.7µM	-
Cc1ccc2nc(-c3ccc(N)cc3)sc2c1	?	-	.	-	-	-
CC(/C=C/c1ccccc1)=N\Nc1nc2c(c(=O)[nH]c(=O)n2C)n1CCO	-	-	.	-	39.8µM	-
CC(=O)c1cc2c(cc1O)OC(C)(C)C=C2	-	-	-	.	-	-
C/C(=N/O)c1ccc2cc(Br)c3ccccc3c2c1	.	.	-	.	.	.
COc1ccc(-c2cc(C(F)(F)F)c(C#N)c(SCC(=O)Nc3ccccc3C#N)n2)cc1	?	7.9µM	-	?	-	-
O=c1cc(/C=C/c2ccccc2)oc2ccccc12	?	-	-	5µM	?	-
COc1cccc(-c2nc(-c3ccc(NC(=O)Cc4ccccc4OC)cc3)no2)c1	?	-	-	-	-	-
Cc1cc(-c2csc(N)n2)c(C)n1CCC(C)C	-	-	-	?	50µM	-[0.501 µM]
Cc1ccc([N+](=O)[O-])cc1NC(=S)NC(=O)c1c(Cl)cnn1C	.	.	.	.	44.7µM	-
COC(=O)Cc1c(C)c2cc3c(c(C)c2oc1=O)OCN(CCc1ccc(F)cc1)C3	.	-	.	.	.	28µM
Cc1ccc(/C=N/n2c(-c3cccnc3)n[nH]c2=S)o1	?	-	.	-	56µM	-
SMILES	JMJD2E inh	Epigenetic reg	IMPase Li cell	NPSR antagonist	Sfp PPTase inh	GCN5L2 inh
C=CCn1c(NC(=O)c2ccc(Br)o2)c(S(=O)(=O)c2ccccc2)c2nc3ccccc3nc21	?	-	10µM	-	-	-
Cc1n[nH]c(=S)n1/N=C/c1c(O)ccc2ccccc12	.	.	.	.	63µM	-
O=C(CN1CCCCC1)Nc1c2c(nc3ccccc13)N(c1ccccc1)CC2	?	-	?	7.9µM	-	-
O=Cc1ccc2cccnc2n1	-	-	-	-	16µM	-
CCc1ccc(NC(=O)CC2C(=O)N(c3cccc(C)c3)C(=O)N2Cc2ccco2)cc1 (stereo unspecified)	.	-	.	.	.	-
COc1cccc(C2C=C(c3ccc(Br)s3)Nc3ncnn32)c1OC (stereo unspecified)	?	-	-	?	?	-
CCOCCCNC(=O)c1c(NC(=O)c2cc(=O)c3cc(C)c(C)cc3o2)sc2c1CCC2	.	?	.	.	.	-
O=C(N/N=C/c1ccc([N+](=O)[O-])cc1)c1cccs1	-	-	.	-	-	-
CCN(c1ccc(N=Cc2c(O)n(Cc3ccc(OC)cc3)c(=O)c3ccccc23)cc1)C(C)C	-	2µM	-	-	-	-

Source: PubChem BioAssay
